Among the data in PubChem BioAssay (EPA / NIEHS) are outcome and AC50 values, retold here.

Holding throughout (settings): mRNA level, 48 h; actives raise or lower the signal
Read-out in assay [1]: Cytochrome P450 4A22 (Homo sapiens) (UniProt Q5TCH4)
The assay can be described thus: LTEA_HepaRG_CYP4A22: Life Technologies and Expression Analysis (LTEA) Assay for Cytochrome P450 4A22 (CYP4A22) using HepaRG (AID 2283495). The gist of the method:
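Concentration-response (8 points, max 100 uM, 0.5% DMSO) in human HepaRG liver cells after 48 h exposure. CYP4A22 mRNA by TaqMan qRT-PCR with housekeeping-gene normalization.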

Read-out in assay [2]: Cytochrome P450 7A1 (Homo sapiens) (UniProt P22680)
Briefly: LTEA_HepaRG_CYP7A1: Life Technologies and Expression Analysis (LTEA) Assay for Cytochrome P450 7A1 (CYP7A1) using HepaRG (AID 2283496). The procedure, abridged: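 Using 0.5% DMSO as vehicle and baseline, chemicals were tested in duplicate over an 8-point range from 100 uM on HepaRG cells for 48 h; qRT-PCR signals were normalised to ACTB, GAPDH and POLR2A.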

Read-out in assay [3]: Glutathione S-Transferase (GSTA2), GSTA2 (gene 2939)
The assay can be described thus: LTEA_HepaRG_GSTA2: Life Technologies and Expression Analysis (LTEA) Assay for Glutathione S-Transferase (GSTA2) using HepaRG (AID 2283497). The gist of the method:
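GSTA2 transcript levels came from Fluidigm TaqMan qRT-PCR normalized to three housekeeping genes, fitted in both directions against DMSO. HepaRG cultures received chemicals for 48 h in serum-free induction medium (0.5% DMSO), 8 half-log concentrations up to 100 uM, duplicate.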

Read-out in assay [4]: Glutamate-cysteine ligase catalytic (GCLC), GCLC (gene 2729)
The assay can be described thus: LTEA_HepaRG_GCLC: Life Technologies and Expression Analysis (LTEA) Assay for Glutamate-cysteine ligase catalytic (GCLC) using HepaRG (AID 2283498). The procedure, abridged: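 Expression by TaqMan qRT-PCR, normalized to three housekeeping genes (ACTB, GAPDH, POLR2A), with up- or down-regulation fitted against DMSO. HepaRG cells dosed in duplicate for 48 h with 8 half-log concentrations up to 100 uM, vehicle 0.5% DMSO.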

Read-out in assay [5]: Glutamate-cysteine ligase regulatory (GCLM), GCLM (gene 2730)
Briefly: LTEA_HepaRG_GCLM: Life Technologies and Expression Analysis (LTEA) Assay for Glutamate-cysteine ligase regulatory (GCLM) using HepaRG (AID 2283500). The gist of the method:
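In this multiplexed HepaRG gene-expression assay, GCLM mRNA change after 48 h treatment (8 concentrations, max 100 uM) was scored against DMSO by bidirectional curve fitting.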

Read-out in assay [6]: Glutathione S-transferase M3 (GSTM3), GSTM3 (gene 2947)
The assay can be described thus: LTEA_HepaRG_GSTM3: Life Technologies and Expression Analysis (LTEA) Assay for Glutathione S-transferase M3 (GSTM3) using HepaRG (AID 2283501). The procedure, abridged:
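Expression of GSTM3 is determined by qRT-PCR in human liver HepaRG cells treated 48 h with an 8-point half-log range from 100 uM in 0.5% DMSO.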

Read-out in assay [7]: Heat shock 70 kDa protein 1 (HSPA1A), gene 3303
Briefly: LTEA_HepaRG_HSPA1A: Life Technologies and Expression Analysis (LTEA) Assay for Heat shock 70 kDa protein 1 (HSPA1A) using HepaRG (AID 2283502). The gist of the method:
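An oxidative-stress marker readout: HepaRG cells treated 48 h in duplicate with an eight-point series (highest 100 uM) had HSPA1A mRNA quantified by TaqMan qRT-PCR. Activity was fitted in both directions using 0.5% DMSO as baseline.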

Read-out in assay [8]: Hypoxia-inducible factor 1-alpha (Homo sapiens) (UniProt Q16665)
Briefly: LTEA_HepaRG_HIF1A: Life Technologies and Expression Analysis (LTEA) Assay for Hypoxia-inducible factor 1 (HIF1A) Trancription factor using HepaRG (AID 2283503).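 Also: HIF1A transcript by TaqMan qRT-PCR normalized to ACTB GAPDH and POLR2A.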 The procedure, abridged: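 Gain- or loss-of-signal HIF1A mRNA changes are fitted against a DMSO baseline. HepaRG cultures receive eight concentrations, highest 100 uM, for 48 h in serum-free induction medium with 0.5% DMSO.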

Read-out in assay [9]: 3-Hydroxy-3-Methylglutaryl-CoA Synthase 2 (HMGCS2), HMGCS2 (gene 3158)
Briefly: LTEA_HepaRG_HMGCS2: Life Technologies and Expression Analysis (LTEA) Assay for 3-Hydroxy-3-Methylglutaryl-CoA Synthase 2 (HMGCS2) using HepaRG (AID 2283504). The procedure, abridged: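 This steatosis marker was read as HMGCS2 mRNA change in HepaRG cells treated 48 h with up to 100 uM chemical. Normalisation used housekeeping genes; activity in either direction was fitted relative to 0.5% DMSO vehicle.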

Read-out in a further assay: HGF (gene 3082)
The assay can be described thus: LTEA_HepaRG_HGF: Life Technologies and Expression Analysis (LTEA) Assay for Hepatocyte Growth Facto (HGF) using HepaRG (AID 2283505). The procedure, abridged: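 Using HepaRG monolayers kept in 0.5% DMSO, chemicals were tested in duplicate over eight half-log concentrations from 100 uM for 48 h. Endpoint: HGF mRNA change relative to DMSO, normalized to ACTB/GAPDH/POLR2A.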

Read-out in assay [10]: Insulin Like Growth Factor 1 (IGF1), IGF1 (gene 3479)
The assay can be described thus: LTEA_HepaRG_IGF1: Life Technologies and Expression Analysis (LTEA) Assay for Insulin Like Growth Factor 1 (IGF1) using HepaRG (AID 2283506). The gist of the method: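 Endpoint: IGF1 mRNA change by qRT-PCR, housekeeping-normalized, fitted bidirectionally relative to 0.5% DMSO vehicle. Human HepaRG cells were treated 48 h in serum-free induction medium, eight half-log concentrations topping at 100 uM.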

Read-out in assay [11]: Intercellular Adhesion Molecule 1 (ICAM1), ICAM1 (gene 3383)
The assay can be described thus: LTEA_HepaRG_ICAM1: Life Technologies and Expression Analysis (LTEA) Assay for Intercellular Adhesion Molecule 1 (ICAM1) using HepaRG (AID 2283507). The procedure, abridged: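 Using the human liver line HepaRG, compounds are tested in duplicate over 48 h at concentrations up to 100 uM. Expression is determined by TaqMan qRT-PCR, normalized to endogenous controls, and analysed relative to 0.5% DMSO vehicle.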

Read-out in assay [12]: Insulin-like growth factor-binding protein 1 (IGFBP1), IGFBP1 (gene 3484)
Briefly: LTEA_HepaRG_IGFBP1: Life Technologies and Expression Analysis (LTEA) Assay for Insulin-like growth factor-binding protein 1 (IGFBP1) using HepaRG (AID 2283508). The procedure, abridged: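 HepaRG, 48 h, 8 conc. (max 100 uM, half-log), duplicates, 0.5% DMSO. Readout: TaqMan qRT-PCR, ACTB/GAPDH/POLR2A normalisation. Fit: bidirectional vs DMSO.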

Read-out in assay [13]: Interleukin 6 Receptor (IL6R), IL6R (gene 3570)
Briefly: LTEA_HepaRG_IL6R: Life Technologies and Expression Analysis (LTEA) Assay for Interleukin 6 Receptor (IL6R) using HepaRG (AID 2283510).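 As to AC50: differentiated human HepaRG liver cells in serum-free induction medium.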 The gist of the method: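 In this HepaRG screen, test chemicals act on cells for 48 h at up to 100 uM (eight half-log points, duplicate wells). IL6R expression is quantified by qRT-PCR after normalization to ACTB, GAPDH and POLR2A, with DMSO as baseline.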

Read-out in assay [14]: Keratin 19 (KRT19), KRT19 (gene 3880)
The assay can be described thus: LTEA_HepaRG_KRT19: Life Technologies and Expression Analysis (LTEA) Assay for Keratin 19 (KRT19) using HepaRG (AID 2283512). The procedure, abridged:
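Readout is qRT-PCR of KRT19 mRNA, normalized to ACTB, GAPDH and POLR2A, from HepaRG cells treated 48 h with eight-point half-log dilutions topping at 100 uM. Activity in either direction is scored relative to 0.5% DMSO vehicle.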

Read-out in assay [15]: JUN Transcription Factor, JUN (gene 3725)
The assay can be described thus: LTEA_HepaRG_JUN: Life Technologies and Expression Analysis (LTEA) Assay for JUN Transcription Factor using HepaRG (AID 2283513). The gist of the method: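 Gene-expression endpoint: JUN mRNA (qRT-PCR, normalized to three reference genes) in HepaRG cultures treated 48 h with chemicals, duplicate wells, 100 uM maximum with half-log dilutions; bidirectional fitting relative to 0.5% DMSO.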

Read-out in assay [16]: Lipase C (LIPC), LIPC (gene 3990)
Briefly: LTEA_HepaRG_LIPC: Life Technologies and Expression Analysis (LTEA) Assay for Lipase C (LIPC) using HepaRG (AID 2283514). The procedure, abridged: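 LIPC expression was quantified by qRT-PCR against three housekeeping genes (ACTB, GAPDH, POLR2A). Differentiated human HepaRG cells received eight half-log doses (top 100 uM, 0.5% DMSO) in duplicate for 48 h; fitting bidirectional relative to DMSO.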

Read-out in assay [17]: Interleukin 6 (IL6), IL6 (gene 3569)
The assay can be described thus: LTEA_HepaRG_IL6: Life Technologies and Expression Analysis (LTEA) Assay for Interleukin 6 (IL6) using HepaRG (AID 2283509). The gist of the method: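 Transcript levels, normalized to three housekeeping genes, were quantified by qRT-PCR after 48 h chemical treatment of HepaRG cells. Eight-point half-log series from 100 uM in 0.5% DMSO, duplicates. Fitted both directions against DMSO baseline.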

Read-out in assay [18]: Potassium channel subfamily K member 1 (KCNK1), KCNK1 (gene 3775)
The assay can be described thus: LTEA_HepaRG_KCNK1: Life Technologies and Expression Analysis (LTEA) Assay for Potassium channel subfamily K member 1 (KCNK1) using HepaRG (AID 2283511). The gist of the method:
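KCNK1 transcript measured by TaqMan qRT-PCR against three housekeeping genes, after HepaRG cells were treated 48 h with eight half-log concentrations (top 100 uM, 0.5% DMSO). Curves fitted bidirectionally relative to vehicle.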

Activity calls are given as the source filed them. The calls were made as follows: active = hit-call score of the fitted dose curve at least 0.9, where 1 is the maximum; inactive = score below 0.9.

Hypoxia-inducible factor 1-alpha (Homo sapiens), sequence (Q16665 whole entry, looked up): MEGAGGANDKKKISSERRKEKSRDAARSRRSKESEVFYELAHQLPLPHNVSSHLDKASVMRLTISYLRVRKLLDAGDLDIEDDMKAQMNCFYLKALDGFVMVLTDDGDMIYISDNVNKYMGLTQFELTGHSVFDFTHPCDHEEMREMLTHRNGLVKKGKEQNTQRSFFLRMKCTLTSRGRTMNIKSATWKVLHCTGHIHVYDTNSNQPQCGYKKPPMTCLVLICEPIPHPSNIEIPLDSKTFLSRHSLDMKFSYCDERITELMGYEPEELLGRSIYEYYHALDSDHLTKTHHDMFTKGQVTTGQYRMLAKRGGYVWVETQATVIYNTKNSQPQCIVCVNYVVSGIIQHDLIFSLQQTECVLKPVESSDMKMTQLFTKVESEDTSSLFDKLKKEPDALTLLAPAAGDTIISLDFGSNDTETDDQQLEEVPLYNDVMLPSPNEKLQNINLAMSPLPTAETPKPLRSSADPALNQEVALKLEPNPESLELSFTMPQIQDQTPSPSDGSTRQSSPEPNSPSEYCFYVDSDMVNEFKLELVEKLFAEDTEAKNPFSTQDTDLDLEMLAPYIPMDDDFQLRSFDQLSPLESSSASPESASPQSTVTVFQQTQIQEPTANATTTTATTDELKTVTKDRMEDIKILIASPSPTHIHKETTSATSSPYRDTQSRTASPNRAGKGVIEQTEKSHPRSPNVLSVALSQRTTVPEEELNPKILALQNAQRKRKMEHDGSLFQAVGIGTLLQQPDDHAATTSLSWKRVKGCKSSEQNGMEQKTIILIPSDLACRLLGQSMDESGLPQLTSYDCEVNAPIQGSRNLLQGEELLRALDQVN

Regarding `CC1=CC(=O)/C(=C(/C)O)C(=O)O1`, the outcome in assay [1], in assay [2], in [3], in assay [4], in assay [5] and in [6] was inactive. For the same molecule, the molecule was classed as inactive (in assay [7]; in [8]; in [9]; with HGF (gene 3082); in assay [10]; in assay [11]). The call in assay [12], in assay [13], in [14], in assay [15] and in assay [16] was inactive.
On to `CC/C(=C(/CC)c1ccc(O)cc1)c1ccc(O)cc1`, for which the molecule was classed as inactive in assay [1], in assay [3], in [5], in assay [9], in assay [10] and in [11]. Moreover, the outcome in [18] and in assay [16] was inactive. Also, the AC50 in assay [2] was 84.8 µM (active); in assay [4] it was 78.7 µM (active); in [7] it was 75.8 µM (active); in assay [8], 85.7 µM (active); with HGF (gene 3082), 23.6 µM (active); in assay [12], 66.6 µM (active). Moreover, the AC50 in assay [17] was 93 µM (active); in assay [13], 78.5 µM (active); in [14], 9.92 µM (active); in assay [15], 79.2 µM (active).
Regarding `OC12N=C(c3ccccc3)SC1Cc1cc(Cl)ccc12` (stereo not given), the AC50 is 63.2 µM (active) in assay [1]; 9.92 µM (active) in assay [2]; 30 µM (active) in [3]; 25.1 µM (active) in [5]; 20 µM (active) in assay [9]; 13.3 µM (active) in assay [10]. In addition, the AC50 in assay [12] is 13 µM (active); in assay [13], 1.78 µM (active); in assay [14], 16.5 µM (active); in assay [16] it was 17 µM (active). Further, the molecule was called inactive (in assay [4]; in [7]; in [8]; in the assay with HGF (gene 3082); in assay [11]; in assay [17]). The molecule was classed as inactive in assay [15].
Turning to `O=C1O[C@H]([C@@H](O)CO)C(O)=C1O`, the molecule was called inactive in assay [1], in assay [2], in assay [3], in [4], in [5] and in assay [6]. Further, the outcome in assay [7], in [8], in [9], in [10], in assay [11] and in assay [12] was inactive. For the same molecule, the outcome in assay [13] and in assay [16] was inactive.
Consider `O=C(OCCCCCCOC(=O)c1ccccc1)c1ccccc1`, for which the result in assay [1], in assay [2], in [3], in assay [4], in assay [5] and in assay [7] was inactive. Moreover, the molecule was classed as inactive (in assay [8]; in assay [9]; with HGF (gene 3082); in assay [10]; in assay [11]; in [12]). The outcome in [17], in assay [13], in assay [18], in assay [14], in [15] and in assay [16] was inactive.
Take `CCCCCCCCCCCCO`: the result in [1], in assay [3], in assay [4], in assay [5], in [6] and in assay [7] was inactive. Also, the outcome in assay [8], in [9], in assay [10], in [11], in [12] and in [13] was inactive. For the same molecule, the call in assay [18], in [14], in assay [15] and in assay [16] was inactive.
`O=c1c(-c2ccc(O)cc2)coc2cc(O)cc(O)c12`: the molecule was classed as inactive in assay [1], in [2], in [3], in assay [4], in [5] and in [7]. For the same molecule, the call in assay [8], in [9], in assay [10], in [11], in assay [12] and in assay [13] was inactive. Further, the molecule was called inactive in [14], in assay [15] and in [16].
